{
  "source": "the supplement of paper PMC8728848",
  "test_in_all_cases": "glycan array binding signal (z-score within array); higher = stronger binding",
  "key": {"[1]": {"tested_on": "Gal(b1-3)[Fuc(a1-4)]GlcNAc(b1-3)Gal(b1-4)[Fuc(a1-3)]GlcNAc", "details": "glycan notation: IUPAC condensed, linker removed", "method_in_brief": "(§1)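 Columns mapping to the same glycan were averaged after glycan names were converted to IUPAC-condensed notation. The data come from 3228 arrays in the Consortium for Functional Glycomics database, limited to those with an available protein sequence. Binding is reported as a within-array Z-score averaged across arrays of one protein sequence and across linkers.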"}, "[2]": {"tested_on": "Gal(b1-3)[Fuc(a1-4)]GlcNAc(b1-3)Gal(b1-3)[Fuc(a1-4)]GlcNAc", "details": "glycan notation: IUPAC condensed, linker removed", "method_in_brief": "as §1"}, "[3]": {"tested_on": "Gal(b1-4)GlcNAc(b1-2)Man(a1-3)Man(b1-4)GlcNAc(b1-4)GlcNAc", "details": "glycan notation: IUPAC condensed, linker removed", "method_in_brief": "as §1"}, "[4]": {"tested_on": "Gal(b1-3)GlcNAc(b1-3)Gal(b1-4)Glc", "details": "glycan notation: IUPAC condensed, linker removed", "method_in_brief": "as §1"}, "[5]": {"tested_on": "Gal(b1-3)[Fuc(a1-4)]GlcNAc(b1-2)Man(a1-3)[Gal(b1-3)[Fuc(a1-4)]GlcNAc(b1-2)Man(a1-6)]Man(b1-4)GlcNAc(b1-4)[Fuc(a1-6)]GlcNAc", "details": "glycan notation: IUPAC condensed, linker removed", "method_in_brief": "as §1"}, "[6]": {"tested_on": "Gal(b1-4)GlcNAc(b1-2)Man(a1-3)[Gal(b1-4)GlcNAc(b1-2)Man(a1-6)][Gal(b1-4)GlcNAc(b1-4)]Man(b1-4)GlcNAc(b1-4)[Fuc(a1-6)]GlcNAc", "details": "glycan notation: IUPAC condensed, linker removed", "method_in_brief": "as §1"}, "[7]": {"tested_on": "Gal(b1-3)GlcNAc(b1-3)GalNAc", "details": "glycan notation: IUPAC condensed, linker removed", "method_in_brief": "as §1"}, "Gal(b1-3)GlcNAc6S": {"tested_on": "Gal(b1-3)GlcNAc6S", "details": "glycan notation: IUPAC condensed, linker removed", "method_in_brief": "as §1"}, "[8]": {"tested_on": "Gal(b1-3)[Fuc(a1-4)]GlcNAc", "details": "glycan notation: IUPAC condensed, linker removed", "method_in_brief": "as §1"}, "[9]": {"tested_on": "Gal(b1-3)[Neu5Ac(a2-6)]GlcNAc(b1-6)Gal(b1-4)Glc", "details": "glycan notation: IUPAC condensed, linker removed", "method_in_brief": "as §1"}, "[10]": {"tested_on": "Gal(b1-3)[Fuc(a1-4)]GlcNAc(b1-2)Man(a1-3)[Gal(b1-3)[Fuc(a1-4)]GlcNAc(b1-2)Man(a1-6)]Man(b1-4)GlcNAc(b1-4)GlcNAc", "details": "glycan notation: IUPAC condensed, linker removed", "method_in_brief": "as §1"}, "[11]": {"tested_on": "Gal(b1-3)[GlcNAc(b1-6)]GalNAc", "details": "glycan notation: IUPAC condensed, linker removed", "method_in_brief": "as §1"}, "[12]": {"tested_on": "Gal(b1-3)[Neu5Ac(a2-6)]GlcNAc(b1-4)Gal(b1-4)Glc", "details": "glycan notation: IUPAC condensed, linker removed", "method_in_brief": "as §1"}, "Gal(b1-4)Gal": {"tested_on": "Gal(b1-4)Gal", "details": "glycan notation: IUPAC condensed, linker removed", "method_in_brief": "as §1"}, "[13]": {"tested_on": "Gal(b1-3)[Fuc(a1-4)]GlcNAc(b1-3)Gal(b1-4)GlcNAc", "details": "glycan notation: IUPAC condensed, linker removed", "method_in_brief": "as §1"}, "Gal(b1-4)Glc6S": {"tested_on": "Gal(b1-4)Glc6S", "details": "glycan notation: IUPAC condensed, linker removed", "method_in_brief": "as §1"}, "[14]": {"tested_on": "Gal(b1-3)[Fuc(a1-4)]GlcNAc(b1-2)Man", "details": "glycan notation: IUPAC condensed, linker removed; mutation: R125K", "method_in_brief": "as §1"}, "[15]": {"tested_on": "Gal(b1-4)GlcNAc(b1-2)Man(a1-3)[Gal(b1-4)GlcNAc(b1-2)Man(a1-6)]Man(b1-4)GlcNAc(b1-4)[Fuc(a1-6)]GlcNAc", "details": "glycan notation: IUPAC condensed, linker removed", "method_in_brief": "as §1"}, "[16]": {"tested_on": "Gal(b1-4)GalNAc(a1-3)[Fuc(a1-2)]Gal(b1-4)GlcNAc", "details": "glycan notation: IUPAC condensed, linker removed", "method_in_brief": "as §1"}, "Gal(b1-3)GlcNAc": {"tested_on": "Gal(b1-3)GlcNAc", "details": "glycan notation: IUPAC condensed, linker removed", "method_in_brief": "as §1"}},
  "note": "Shown is part of a subset that was picked to be rich in the strongest signals.",
  "data": [
    {"substance": "SRLC (Mus musculus), Q8VIF6", "values": [
      {"measurement": "glycan array binding signal (z-score)", "setting": "[1]", "result": 4.49}
    ]},
    {"substance": "Neurocan (Homo sapiens), O14594", "values": [
      {"measurement": "glycan array binding signal (z-score)", "setting": "[2]", "result": 2.48},
      {"measurement": "glycan array binding signal (z-score)", "setting": "[3]", "result": 0.015}
    ]},
    {"substance": "Avaren (Actinomycete K97)", "values": [
      {"measurement": "glycan array binding signal (z-score)", "setting": "[4]", "result": 0.952},
      {"measurement": "glycan array binding signal (z-score)", "setting": "[5]", "result": 1.53},
      {"measurement": "glycan array binding signal (z-score)", "setting": "[6]", "result": -0.121}
    ]},
    {"substance": "CHI3L1 (Homo sapiens), P36222", "values": [
      {"measurement": "glycan array binding signal (z-score)", "setting": "[7]", "result": -0.129},
      {"measurement": "glycan array binding signal (z-score)", "setting": "Gal(b1-3)GlcNAc6S", "result": 0.72},
      {"measurement": "glycan array binding signal (z-score)", "setting": "[3]", "result": -0.118}
    ]},
    {"substance": "C3b (Homo sapiens), P01024", "values": [
      {"measurement": "glycan array binding signal (z-score)", "setting": "[2]", "result": 0.483},
      {"measurement": "glycan array binding signal (z-score)", "setting": "[8]", "result": 0.283}
    ]},
    {"substance": "Aggrecan (Rattus norvegicus), NP_071526", "values": [
      {"measurement": "glycan array binding signal (z-score)", "setting": "[4]", "result": 0.002},
      {"measurement": "glycan array binding signal (z-score)", "setting": "[2]", "result": 0.137},
      {"measurement": "glycan array binding signal (z-score)", "setting": "[8]", "result": 4.94},
      {"measurement": "glycan array binding signal (z-score)", "setting": "[9]", "result": -0.144}
    ]},
    {"substance": "PILRa (Mus musculus), Q2YSF3", "values": [
      {"measurement": "glycan array binding signal (z-score)", "setting": "[10]", "result": 0.063}
    ]},
    {"substance": "HARE (Homo sapiens), Q8WWQ8", "values": [
      {"measurement": "glycan array binding signal (z-score)", "setting": "[11]", "result": -0.451},
      {"measurement": "glycan array binding signal (z-score)", "setting": "[12]", "result": 1.92}
    ]},
    {"substance": "MpAFP RI GFP (Marinomonas primoryensis)", "values": [
      {"measurement": "glycan array binding signal (z-score)", "setting": "[5]", "result": 2.74},
      {"measurement": "glycan array binding signal (z-score)", "setting": "[1]", "result": -0.369},
      {"measurement": "glycan array binding signal (z-score)", "setting": "[11]", "result": -0.258},
      {"measurement": "glycan array binding signal (z-score)", "setting": "Gal(b1-4)Gal", "result": -0.4}
    ]},
    {"substance": "Regenerating Gene IV (Homo sapiens), Q9BYZ8", "values": [
      {"measurement": "glycan array binding signal (z-score)", "setting": "[2]", "result": -0.411},
      {"measurement": "glycan array binding signal (z-score)", "setting": "[13]", "result": -0.208},
      {"measurement": "glycan array binding signal (z-score)", "setting": "Gal(b1-4)Glc6S", "result": 2.4}
    ]},
    {"substance": "Siglec-8 (Homo sapiens), Q9NYZ4", "values": [
      {"measurement": "glycan array binding signal (z-score)", "setting": "[14]", "result": 0.797},
      {"measurement": "glycan array binding signal (z-score)", "setting": "[8]; mutation: R125K", "result": -0.408},
      {"measurement": "glycan array binding signal (z-score)", "setting": "[3]", "result": -0.306},
      {"measurement": "glycan array binding signal (z-score)", "setting": "[15]", "result": -0.08},
      {"measurement": "glycan array binding signal (z-score)", "setting": "[6]; mutation: R125K", "result": -0.535}
    ]},
    {"substance": "wLAT-1A (Homo sapiens), Q01650", "values": [
      {"measurement": "glycan array binding signal (z-score)", "setting": "[16]", "result": -0.62}
    ]},
    {"substance": "PILRb (Mus musculus), Q2YSF2", "values": [
      {"measurement": "glycan array binding signal (z-score)", "setting": "Gal(b1-3)GlcNAc", "result": -0.113},
      {"measurement": "glycan array binding signal (z-score)", "setting": "[16]", "result": -0.547},
      {"measurement": "glycan array binding signal (z-score)", "setting": "Gal(b1-4)Gal", "result": 0.167},
      {"measurement": "glycan array binding signal (z-score)", "setting": "Gal(b1-4)Glc6S", "result": 1.22}
    ]},
    {"substance": "6RG (Lolium perenne), B9U140", "values": [
      {"measurement": "glycan array binding signal (z-score)", "setting": "[9]", "result": -0.249}
    ]},
    {"substance": "6RG (Lolium perenne)", "values": [
      {"measurement": "glycan array binding signal (z-score)", "setting": "[4]", "result": 6.36},
      {"measurement": "glycan array binding signal (z-score)", "setting": "[11]", "result": -0.16},
      {"measurement": "glycan array binding signal (z-score)", "setting": "[9]", "result": 4.25}
    ]}
  ]
}
